This passage reports outcome results from PubChem BioAssay AID1671448 (Corson Lab, School of Medicine, Indiana University, 2021).

Among all 20,000 compounds or so, about 660 (3.3%) were called active.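 Rule for the calls: active = enzyme reaction rate more than 3 SD below the solvent-only control wells on the same plate; inactive = the rest.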 This excerpt belongs to a sample that is enriched for actives.

Sequence of Ferrochelatase, mitochondrial (Homo sapiens) (P22830 whole entry, looked up): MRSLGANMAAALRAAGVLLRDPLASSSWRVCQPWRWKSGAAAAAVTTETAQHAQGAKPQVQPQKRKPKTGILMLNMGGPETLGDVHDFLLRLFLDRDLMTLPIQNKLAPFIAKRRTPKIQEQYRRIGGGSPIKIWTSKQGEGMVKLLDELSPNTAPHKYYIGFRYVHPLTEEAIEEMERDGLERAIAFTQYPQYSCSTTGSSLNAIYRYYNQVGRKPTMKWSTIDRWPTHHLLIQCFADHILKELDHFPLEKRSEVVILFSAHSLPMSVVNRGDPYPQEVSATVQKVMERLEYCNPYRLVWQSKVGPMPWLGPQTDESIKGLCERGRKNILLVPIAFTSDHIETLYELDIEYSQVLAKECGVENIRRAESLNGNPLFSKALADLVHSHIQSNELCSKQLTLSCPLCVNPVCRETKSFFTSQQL

This assay addresses Ferrochelatase, mitochondrial (Homo sapiens) (UniProt P22830). The assay is described as follows: inhibitors of human ferrochelatase, primary screen, biochemical, purified FECH, Ni-mesoporphyrin absorbance (AID 1671448). The settings on record: Ni-mesoporphyrin absorbance 550 nm, screened at 10 µM (by protocol).
Turning to `CCOC(=O)Cn1c(=O)n(-c2ccc(C)c(C)c2)c2nc(-c3cccc(F)c3F)nc(C(N)=O)c21`, the call was inactive.

As to `Cc1nn(C)cc1-c1c(-c2ccccc2)ncn1CCNC(=O)c1ccncc1`, the outcome was inactive.

Turning to `CCOc1c(N2CCc3ccccc3C2)c(=O)c1=O`, the call was inactive.

On to `O=C1NC(c2cccnc2)(C2CCNCC2)C(=O)N1Cc1ccccc1F` (configuration not stated), for which the molecule was called inactive.

With `Cc1cc(C)n(CCNC(=O)c2cc(-c3ccccc3)n[nH]2)c(=O)n1`, the molecule was classed as inactive.

Take `Cn1c(=O)n(CC(=O)N2CCOCC2)c(=O)c2cnc(-c3ccccc3)nc21`: the outcome was active.

`CCc1ccc(S(=O)(=O)N2CCN(Cc3nc4cccnc4n3-c3ccccc3)CC2)cc1`: the result was inactive.

On to `CCN(CC)c1nc(Nc2ccc(C)cc2)c2cnn(-c3ccccc3)c2n1`, for which the outcome was inactive.

With `CCc1cc(Sc2ccccc2NC(=O)c2cccc(Cl)c2)n2nc(C)nc2n1`, the molecule was classed as active.

Take `Cc1cccc(-c2nc3nc(CN(C)Cc4ccccc4)cc(=O)n3[nH]2)c1`: the outcome was active.

Take `Cc1cccc(CNC(=O)N2CCN(Cc3nc4cccnc4n3-c3ccc(F)cc3)CC2)c1`: the call was inactive.

Take `COc1ccc(CNc2nc3nc(CNc4ccc(C)cc4)cc(=O)n3[nH]2)cc1`: the molecule was called inactive.

In the case of `O=C(NCc1ccccn1)C1CCN(c2ccc(-c3ccc(Br)s3)nn2)CC1`, the result was inactive.

In the case of `C=CCn1c(=O)c2cnc(-c3ccc(OC)cc3)nc2n(C)c1=O`, the molecule was classed as inactive.

As to `CNCc1cc(-c2ccc(C)c3ncccc23)ccc1OC`, the molecule was called inactive.

Turning to `OCCCc1nc2ccccc2n1-c1ccc2[nH]ccc2c1`, the call was inactive.

As to `O=C(C1CCCN(C2CCN(Cc3cccnc3)CC2)C1)N1CC=CC1` (configuration not stated), the call was inactive.

On to `O=C(O)CSc1nnc(C2CCCNC2)n1-c1cccc(Cl)c1` (configuration not stated), for which the outcome was inactive.

With `CCc1cc(Sc2ccccc2NC(=O)c2ccc(Br)cc2)n2nc(C)nc2n1`, the call was inactive.

Turning to `CCOc1ccc(-c2nc(Cn3c(=O)c4cnc(-c5ccc(OC)cc5)nc4n(C)c3=O)c(C)o2)cc1`, the molecule was classed as inactive.

With `CCCN(CCC)C(=O)C1CCCN(c2ncnc3c2nc2n3CCCCC2)C1` (configuration not stated), the molecule was called inactive.

In the case of `CCOc1ccc(-c2nc(CSc3nc4c(c(=O)[nH]3)CCCC4)c(C)o2)cc1OC`, the call was inactive.

On to `CCN(CC)Cc1cnc2c(C(=O)N3CCC(Cn4cccn4)CC3)cnn2c1`, for which the molecule was classed as active.

Turning to `Cn1c(=O)n(Cc2ccc(F)cc2Cl)c(=O)c2cnc(-c3cccnc3)nc21`, the molecule was classed as inactive.

Regarding `COc1ccc(CNC(=O)CN2c3ccc(C(C)C)cc3-c3ccccc3S2(=O)=O)cc1`, the molecule was called active.

In the case of `Cc1nnc(SCC(=O)N2CCC(C(O)C(C)C)CC2)s1` (configuration not stated), the result was inactive.

On to `CCc1c(C)nc2ncnn2c1Sc1ccc(NC(=O)Nc2cccc(C)c2C)cc1`, for which the result was inactive.

Take `CCc1c(C)nc2ncnn2c1Sc1ccc(NC(=O)c2cc(OC)cc(OC)c2)cc1`: the call was active.

For `Cc1ccc(-c2ccnc(NCc3cnn4ccccc34)n2)c(C)n1`, the call was inactive.

With `COCCNC(=O)C1(C)Cn2c(cc3ccsc32)C(=O)N1c1ccc(OC)cc1` (configuration not stated), the result was inactive.

Turning to `O=S(=O)(NCCn1c(-c2ccccc2)nc2cccnc21)c1ccc(C2CCCCC2)cc1`, the outcome was inactive.

`Cc1ccc(C)c(N2C(=O)N(Cc3cc(F)cc(F)c3)c3ccccc3S2(=O)=O)c1`: the call was active.

`CCC1=C(c2ccc(OC)cc2)S(=O)(=O)N(CC(=O)NCc2ccc(OC(C)C)cc2)C1=O`: the result was inactive.

As for `Cn1c(=O)n(CC(=O)NCc2cccs2)c(=O)c2cnc(-c3ccccc3)nc21`, the outcome was inactive.

For `CCOC(=O)c1cccc(Nc2cc(-c3ccc(C)cc3)nc(C)n2)c1`, the molecule was classed as inactive.

As to `COc1ccc(CNc2nc3nc(CNc4ccc(Br)cc4)cc(=O)n3[nH]2)cc1`, the call was inactive.

With `Cc1cc(C)n(CCC(=O)N(Cc2ccccc2C)CC2CCCO2)c(=O)n1` (configuration not stated), the molecule was classed as inactive.

For the molecule `CCOC(=O)CCc1c(C)nc2nc(CNc3ccccc3F)[nH]n2c1=O`, the outcome was active.

On to `C=CCn1c(=O)c2cnc(-c3ccc(Cl)cc3)nc2n(C)c1=O`, for which the outcome was active.

Regarding `Cc1c(F)cccc1NC(=O)CNC(c1ccccn1)C(F)(F)F` (configuration not stated), the molecule was called inactive.

Consider `CCCS(=O)(=O)N1CCC(n2c(C(F)(F)F)nc3cccnc32)CC1`, for which the molecule was called inactive.

Consider `CC(C)c1nc(CN(C)C(=O)c2cnn3ccn(C)c23)cs1`, for which the molecule was classed as inactive.

Regarding `O=C(NCC1CCN(Cc2ccccc2F)C1)c1cc(Cl)no1` (configuration not stated), the molecule was called inactive.

`O=C1CC(c2cccnc2)c2cnn(CC3CC3)c2N1` (configuration not stated): the result was inactive.

Regarding `CCCn1ccnc1C1CC(=O)Nc2c1c(C(C)C)nn2-c1ccccc1` (configuration not stated), the result was inactive.

Regarding `C=CCOc1c(Cl)cc(C(=O)NCCc2cnc[nH]2)cc1Cl`, the result was inactive.

For the molecule `COc1ccc(-c2cc3n(n2)CCC(=O)N3Cc2ccc(C(=O)NCCN3CCCC3)cc2)cc1`, the molecule was called inactive.

For the molecule `Cc1cccc(-c2ncc(CNCCNC(=O)c3ccccc3Cl)cn2)c1`, the molecule was classed as inactive.

With `Cc1noc(C)c1S(=O)(=O)N1CC(c2cccnc2)C1`, the outcome was inactive.

In the case of `CC(=O)Nc1ccc(S(=O)(=O)N2CCN(Cc3nc4cccnc4n3-c3ccc(C)cc3)CC2)cc1`, the call was active.

As for `CC(C)(C)CNC(=O)c1[nH]cnc1C(=O)NCC1CC1`, the outcome was inactive.

As to `Cc1ccc(-n2c(=O)n(C)c3c(C(N)=O)nc(-c4ccc(Cl)cc4)nc32)cc1C`, the molecule was classed as inactive.

Consider `COc1ccccc1C(=O)Nc1nc2n(n1)C(c1ccc(F)cc1)C=C(c1ccccc1)N2` (configuration not stated), for which the result was active.

For `CCn1cc(CN2CCN(C)C3(CCN(C(=O)c4ccco4)CC3)C2)cn1`, the molecule was classed as inactive.

As for `CCc1ccc(NC(=O)CN2CCN(Cc3cccc(C)c3)S2(=O)=O)cc1`, the molecule was called active.

`CCc1ccc(CNC(=O)Cn2c(=O)c3cnc(-c4ccccc4)nc3n(C)c2=O)cc1`: the call was inactive.

Take `Cc1cc(C)nc(SC(C)c2n[nH]c(Cc3ccccc3)n2)n1` (configuration not stated): the result was inactive.
